{"source": "the supplement of paper PMC7411640", "system": "MDA-MB-468", "test": "phospho-S6 immunofluorescence (DAPI-normalised), per-plate z-score; higher = higher phospho-S6 signal (less pathway suppression)", "settings": "24 h", "description": "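GPCR-targeted compound library (MedChemExpress HY-L006) tested on MDA-MB-468 PTEN-null TNBC cells in 384-well plates at 0.1, 1 or 10 uM, combined with vehicle, GDC0941 450 nM or lapatinib 1 uM, for 24 h. Phospho-S6 (S240/244) immunofluorescence normalised to DAPI and expressed as a per-plate z-score; values are the mean of biological triplicates.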", "note": "Structures can show the parent of a compound that is named as a salt."}
{"compound": "CCc1c(C)[nH]c2c1C(=O)C(CN1CCOCC1)CC2", "note": "(stereo unspecified) [Molindone (hydrochloride)] (compound 10 µM)", "values": [{"measurement": "phospho-S6 immunofluorescence (z-score)", "setting": "co-treatment: GDC0941 450 nM", "result": -0.5}, {"measurement": "phospho-S6 immunofluorescence (z-score)", "setting": "co-treatment: lapatinib 1 uM", "result": 0.28}, {"measurement": "phospho-S6 immunofluorescence (z-score)", "setting": "co-treatment: vehicle", "result": 0.19}]}
{"compound": "COc1cc(N)cn[n+]1-c1ccccc1", "note": "[Amezinium (methylsulfate)] (compound 10 µM)", "values": [{"measurement": "phospho-S6 immunofluorescence (z-score)", "setting": "co-treatment: GDC0941 450 nM", "result": -0.21}, {"measurement": "phospho-S6 immunofluorescence (z-score)", "setting": "co-treatment: lapatinib 1 uM", "result": 1.19}, {"measurement": "phospho-S6 immunofluorescence (z-score)", "setting": "co-treatment: vehicle", "result": 0.03}]}
{"compound": "O=C1NCC2(CCN(CCc3ccccc3)CC2)O1", "note": "[Fenspiride (Hydrochloride)] (compound 10 µM)", "values": [{"measurement": "phospho-S6 immunofluorescence (z-score)", "setting": "co-treatment: GDC0941 450 nM", "result": 0.59}, {"measurement": "phospho-S6 immunofluorescence (z-score)", "setting": "co-treatment: lapatinib 1 uM", "result": 0.67}, {"measurement": "phospho-S6 immunofluorescence (z-score)", "setting": "co-treatment: vehicle", "result": 1.01}]}
{"compound": "CC(=O)OCC(=O)[C@@]1(O)CC[C@H]2[C@@H]3CCC4=CC(=O)CC[C@]4(C)[C@H]3[C@@H](O)C[C@@]21C", "note": "[Hydrocortisone (acetate)] (compound 10 µM)", "values": [{"measurement": "phospho-S6 immunofluorescence (z-score)", "setting": "co-treatment: GDC0941 450 nM", "result": -0.25}, {"measurement": "phospho-S6 immunofluorescence (z-score)", "setting": "co-treatment: lapatinib 1 uM", "result": 1.4}, {"measurement": "phospho-S6 immunofluorescence (z-score)", "setting": "co-treatment: vehicle", "result": -0.24}]}
{"compound": "C[C@H]1CN(C[C@H](Cc2ccccc2)C(=O)NCC(=O)O)CC[C@@]1(C)c1cccc(O)c1", "note": "[Alvimopan (dihydrate)] (compound 10 µM)", "values": [{"measurement": "phospho-S6 immunofluorescence (z-score)", "setting": "co-treatment: GDC0941 450 nM", "result": -0.22}, {"measurement": "phospho-S6 immunofluorescence (z-score)", "setting": "co-treatment: lapatinib 1 uM", "result": 0.49}, {"measurement": "phospho-S6 immunofluorescence (z-score)", "setting": "co-treatment: vehicle", "result": -0.86}]}
{"compound": "CC(C)Cc1ccc([C@@H](C)C(=O)NS(C)(=O)=O)cc1", "note": "[Reparixin] (compound 10 µM)", "values": [{"measurement": "phospho-S6 immunofluorescence (z-score)", "setting": "co-treatment: GDC0941 450 nM", "result": 0.03}, {"measurement": "phospho-S6 immunofluorescence (z-score)", "setting": "co-treatment: lapatinib 1 uM", "result": 0.34}, {"measurement": "phospho-S6 immunofluorescence (z-score)", "setting": "co-treatment: vehicle", "result": -1.14}]}
{"compound": "CCc1cc(-c2noc(-c3cc(OC)nc(C4CCCC4)c3)n2)cc(C)c1OC[C@@H](O)CO", "note": "[Cenerimod] (compound 10 µM)", "values": [{"measurement": "phospho-S6 immunofluorescence (z-score)", "setting": "co-treatment: GDC0941 450 nM", "result": -3.08}, {"measurement": "phospho-S6 immunofluorescence (z-score)", "setting": "co-treatment: lapatinib 1 uM", "result": -4.72}, {"measurement": "phospho-S6 immunofluorescence (z-score)", "setting": "co-treatment: vehicle", "result": -4.14}]}
{"compound": "Cc1ccc(/C(=C\\CN2CCCC2)c2cccc(/C=C/C(=O)O)n2)cc1", "note": "[Acrivastine] (compound 10 µM)", "values": [{"measurement": "phospho-S6 immunofluorescence (z-score)", "setting": "co-treatment: GDC0941 450 nM", "result": 0.27}, {"measurement": "phospho-S6 immunofluorescence (z-score)", "setting": "co-treatment: lapatinib 1 uM", "result": 0.6}, {"measurement": "phospho-S6 immunofluorescence (z-score)", "setting": "co-treatment: vehicle", "result": 0.62}]}
{"compound": "OC[C@@H](O)CN1CCN(c2ccccc2)CC1", "note": "[Levodropropizine] (compound 10 µM)", "values": [{"measurement": "phospho-S6 immunofluorescence (z-score)", "setting": "co-treatment: GDC0941 450 nM", "result": -0.63}, {"measurement": "phospho-S6 immunofluorescence (z-score)", "setting": "co-treatment: lapatinib 1 uM", "result": 0.66}, {"measurement": "phospho-S6 immunofluorescence (z-score)", "setting": "co-treatment: vehicle", "result": -0.68}]}
{"compound": "CCCCc1oc2ccc(NS(C)(=O)=O)cc2c1C(=O)c1ccc(OCCCN(CCCC)CCCC)cc1", "note": "[Dronedarone] (compound 10 µM)", "values": [{"measurement": "phospho-S6 immunofluorescence (z-score)", "setting": "co-treatment: GDC0941 450 nM", "result": -3.7}, {"measurement": "phospho-S6 immunofluorescence (z-score)", "setting": "co-treatment: lapatinib 1 uM", "result": -8.99}, {"measurement": "phospho-S6 immunofluorescence (z-score)", "setting": "co-treatment: vehicle", "result": -9.98}]}
{"compound": "NC(=O)C(c1ccccc1)(c1ccccc1)[C@@H]1CCN(CCc2ccc3c(c2)CCO3)C1", "note": "[Darifenacin (hydrobromide)] (compound 10 µM)", "values": [{"measurement": "phospho-S6 immunofluorescence (z-score)", "setting": "co-treatment: GDC0941 450 nM", "result": -1.6}, {"measurement": "phospho-S6 immunofluorescence (z-score)", "setting": "co-treatment: lapatinib 1 uM", "result": -1.5}, {"measurement": "phospho-S6 immunofluorescence (z-score)", "setting": "co-treatment: vehicle", "result": 0.03}]}
{"compound": "CN1CCN(CCCN2c3ccccc3Sc3ccc(C(F)(F)F)cc32)CC1", "note": "[Trifluoperazine (dihydrochloride)] (compound 10 µM)", "values": [{"measurement": "phospho-S6 immunofluorescence (z-score)", "setting": "co-treatment: GDC0941 450 nM", "result": -4.47}, {"measurement": "phospho-S6 immunofluorescence (z-score)", "setting": "co-treatment: lapatinib 1 uM", "result": -5.54}, {"measurement": "phospho-S6 immunofluorescence (z-score)", "setting": "co-treatment: vehicle", "result": -4.02}]}
{"compound": "CNCC(O)c1ccc(O)c(O)c1", "note": "(racemic) [DL-Epinephrine] (compound 10 µM)", "values": [{"measurement": "phospho-S6 immunofluorescence (z-score)", "setting": "co-treatment: GDC0941 450 nM", "result": 1.29}, {"measurement": "phospho-S6 immunofluorescence (z-score)", "setting": "co-treatment: lapatinib 1 uM", "result": 5.47}, {"measurement": "phospho-S6 immunofluorescence (z-score)", "setting": "co-treatment: vehicle", "result": 4.64}]}
{"compound": "C[N+]1(C)CCC(OC(=O)C(O)(c2ccccc2)C2CCCC2)C1", "note": "(stereo unspecified) [Glycopyrrolate] (compound 10 µM)", "values": [{"measurement": "phospho-S6 immunofluorescence (z-score)", "setting": "co-treatment: GDC0941 450 nM", "result": 0.59}, {"measurement": "phospho-S6 immunofluorescence (z-score)", "setting": "co-treatment: lapatinib 1 uM", "result": 0.25}, {"measurement": "phospho-S6 immunofluorescence (z-score)", "setting": "co-treatment: vehicle", "result": 1.14}]}
{"compound": "CC(C)(O)c1ccccc1CC[C@@H](SCC1(CC(=O)O)CC1)c1cccc(/C=C/c2ccc3ccc(Cl)cc3n2)c1", "note": "[Montelukast (sodium)] (compound 10 µM)", "values": [{"measurement": "phospho-S6 immunofluorescence (z-score)", "setting": "co-treatment: GDC0941 450 nM", "result": 0.45}, {"measurement": "phospho-S6 immunofluorescence (z-score)", "setting": "co-treatment: lapatinib 1 uM", "result": 0.97}, {"measurement": "phospho-S6 immunofluorescence (z-score)", "setting": "co-treatment: vehicle", "result": 1.39}]}
{"compound": "O=C(O)CCc1ccc(NCc2cccc(Oc3ccccc3)c2)cc1", "note": "(compound 10 µM)", "values": [{"measurement": "phospho-S6 immunofluorescence (z-score)", "setting": "co-treatment: GDC0941 450 nM", "result": -0.04}, {"measurement": "phospho-S6 immunofluorescence (z-score)", "setting": "co-treatment: lapatinib 1 uM", "result": 0.32}, {"measurement": "phospho-S6 immunofluorescence (z-score)", "setting": "co-treatment: vehicle", "result": 1.24}]}
{"compound": "CCC/N=C1\\S/C(=C\\c2ccc(OC[C@H](O)CO)c(Cl)c2)C(=O)N1c1ccccc1C", "note": "[Ponesimod] (compound 10 µM)", "values": [{"measurement": "phospho-S6 immunofluorescence (z-score)", "setting": "co-treatment: GDC0941 450 nM", "result": -0.8}, {"measurement": "phospho-S6 immunofluorescence (z-score)", "setting": "co-treatment: lapatinib 1 uM", "result": 0.52}, {"measurement": "phospho-S6 immunofluorescence (z-score)", "setting": "co-treatment: vehicle", "result": 1.07}]}
{"compound": "CCCc1nc(C(C)(C)O)c(C(=O)OCc2oc(=O)oc2C)n1Cc1ccc(-c2ccccc2-c2nnn[nH]2)cc1", "note": "[Olmesartan (medoxomil)] (compound 10 µM)", "values": [{"measurement": "phospho-S6 immunofluorescence (z-score)", "setting": "co-treatment: GDC0941 450 nM", "result": -0.4}, {"measurement": "phospho-S6 immunofluorescence (z-score)", "setting": "co-treatment: lapatinib 1 uM", "result": -0.27}, {"measurement": "phospho-S6 immunofluorescence (z-score)", "setting": "co-treatment: vehicle", "result": -0.03}]}
{"compound": "O=C(CCCN1CCC(O)(c2ccc(Cl)cc2)CC1)c1ccc(F)cc1", "note": "[Haloperidol] (compound 10 µM)", "values": [{"measurement": "phospho-S6 immunofluorescence (z-score)", "setting": "co-treatment: GDC0941 450 nM", "result": 1.78}, {"measurement": "phospho-S6 immunofluorescence (z-score)", "setting": "co-treatment: lapatinib 1 uM", "result": -0.01}, {"measurement": "phospho-S6 immunofluorescence (z-score)", "setting": "co-treatment: vehicle", "result": 0.93}]}
{"compound": "Cc1ccc(C(=O)Nc2ccc(S(=O)(=O)O)c3cc(S(=O)(=O)O)cc(S(=O)(=O)O)c23)cc1NC(=O)c1cccc(NC(=O)Nc2cccc(C(=O)Nc3cc(C(=O)Nc4ccc(S(=O)(=O)O)c5cc(S(=O)(=O)O)cc(S(=O)(=O)O)c45)ccc3C)c2)c1", "note": "[Suramin (sodium salt)] (compound 10 µM)", "values": [{"measurement": "phospho-S6 immunofluorescence (z-score)", "setting": "co-treatment: GDC0941 450 nM", "result": 0.54}, {"measurement": "phospho-S6 immunofluorescence (z-score)", "setting": "co-treatment: lapatinib 1 uM", "result": 1.39}, {"measurement": "phospho-S6 immunofluorescence (z-score)", "setting": "co-treatment: vehicle", "result": -0.09}]}
{"compound": "Cc1cc2c(s1)Nc1ccccc1N=C2N1CCN(C)CC1", "note": "[Olanzapine] (compound 10 µM)", "values": [{"measurement": "phospho-S6 immunofluorescence (z-score)", "setting": "co-treatment: GDC0941 450 nM", "result": 0.77}, {"measurement": "phospho-S6 immunofluorescence (z-score)", "setting": "co-treatment: lapatinib 1 uM", "result": 0.3}, {"measurement": "phospho-S6 immunofluorescence (z-score)", "setting": "co-treatment: vehicle", "result": 0.35}]}
{"compound": "CN1CCC(=C2c3ccccc3CCc3cccnc32)CC1", "note": "[Azatadine (dimaleate)] (compound 10 µM)", "values": [{"measurement": "phospho-S6 immunofluorescence (z-score)", "setting": "co-treatment: GDC0941 450 nM", "result": 0}, {"measurement": "phospho-S6 immunofluorescence (z-score)", "setting": "co-treatment: lapatinib 1 uM", "result": 0.29}, {"measurement": "phospho-S6 immunofluorescence (z-score)", "setting": "co-treatment: vehicle", "result": -0.32}]}
